# Screening data deposited in PubChem BioAssay by National Center for Advancing Translational Sciences (NCATS).
# The entries come from a sample that favours hits as a whole.
# Methyltransferases: Primary Screen for Target Class Profiling of Small Molecule Inhibitors of Methyltransferases; purified enzyme, MTase-Glo SAH luminescence; stronger effect = lower value; calls only at 40 µM; 25,000 compounds, 3.9% hits; AID 1745853, 2022; call rule not given here
#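 Each enzyme was assayed with SAM and its substrate. SAH formation detected by MTase-Glo luminescence; single-point 40 uM screen[…].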
# An asterisk follows results filed as active; i = inactive; + = active, no number. % is scaled to controls: 0 for no effect and ±100 for the full control effect.
SMILES,Methyltransferases
C[C@H]1CCC[C@H](O)CCC/C=C/c2cc(O)cc(O)c2C(=O)O1,+
O=C(NCc1ccc(F)cc1)N1Cc2ccccc2-n2cccc2C1c1ccccc1 (centres undefined),i
CN[C@H]1[C@H](O)[C@H](O[C@@H]2[C@@H](O)[C@H](O[C@H]3O[C@H]([C@H](C)O)[C@@H](O)[C@H](O)[C@H]3N)[C@@H](N)C[C@H]2N)OC[C@@]1(C)O,i
COc1ccccc1-c1cc([C@H]2CN3CC[C@H]2C[C@@H]3CNS(=O)(=O)c2ccccc2)n(C)n1,i
O=C(O)C1=NOC2CN(Cc3ccccc3)CC12 (centres undefined),i
O=C(Nc1ccc2c(c1)OCCO2)N1Cc2ccccc2-n2cccc2C1c1cccs1 (centres undefined),i
CC(C)N1CC2CCC(C1)N2Cc1cccs1,i
Cc1cnc(C2CC2)n1C1CCNCC1,i
CCOC(=O)Cc1ccc(NC(=O)N2Cc3ccccc3-n3cccc3C2c2ccc(C)cc2)cc1 (centres undefined),i
O=C(Nc1ccc(=O)n2c1[C@@H]1C[C@@H](CN(S(=O)(=O)c3ccccc3)C1)C2)c1ccco1,i
CCCNC(=O)N1Cc2ccccc2-n2cccc2C1c1ccccc1C (centres undefined),i
CCOc1ccc(NC(=O)N2Cc3ccccc3-n3cccc3C2c2ccc(F)cc2)cc1 (centres undefined),i
COC(=O)CCNC(=O)N1Cc2ccccc2-n2cccc2C1c1ccccc1C (centres undefined),i
Cc1cccc(C2c3cccn3-c3ccccc3CN2C(=O)NC2CCCC2)c1 (centres undefined),i
COc1cc(O)c2c(c1)CCC[C@@H](O)[C@H](O)C(=O)/C=C\C[C@H](C)OC2=O,i
O=C(Nc1cc(F)ccc1F)N1Cc2ccccc2-n2cccc2C1c1cc(F)cc(F)c1 (centres undefined),i
CN1CCc2cc(O)cc3c2[C@H]1Cc1ccc(O)c(O)c1-3,+
CC1c2cccn2-c2ccccc2CN1C(=O)Nc1ccccc1Cl (centres undefined),i
O=c1ccc2[nH]cc(C3=CCNCC3)c2[nH]1,+
O=C(Nc1ccccc1Cl)N1Cc2ccccc2-n2cccc2C1c1cccs1 (centres undefined),i
CC[C@@H]1/C=C/C=C/C[C@H](C)C(O)[C@](C)(O)C(=O)[C@H](C)C(O)[C@H](C)C(=O)[C@H](C)[C@@H](O)[C@H](C)/C=C/C(=O)O[C@H]2[C@@H](C)[C@@H](CC1)O[C@]1(O[C@H](C[C@H](C)O)[C@H](C)CC1=O)[C@@H]2C (some centres undefined),i
Cc1[nH]c2ccc(Cl)cc2c1CCN(C)C,+
Cc1c2ccncc2c(C)c2c1[nH]c1ccccc12,+
Cc1nc(-c2ccccc2)cc([C@H]2CN3CC[C@H]2C[C@@H]3CNS(C)(=O)=O)n1,i
CN1CCC(c2c[nH]c3ccc(O)cc23)CC1,i
SMILES,Methyltransferases
CC(=O)N1CCCC2(CC(c3cccnc3)=NO2)C1 (centres undefined),i
CCCN1CCc2cc(O)cc3c2[C@H]1Cc1ccc(O)c(O)c1-3,+
CCOc1ccc(NC(=O)N2Cc3ccccc3-n3cccc3C2c2ccccc2C)cc1 (centres undefined),i
Oc1ccc2c3c1O[C@H]1c4oc5ccccc5c4C[C@@]4(O)C(C2)N(CC2CC2)CCC314 (some centres undefined),i
COC(=O)C1=COC(C)C2CN3CCC4(C(=O)Nc5ccccc54)C3CC12 (centres undefined),i
COC1(C[S@@](=O)c2ccccc2)CCN(CCc2c[nH]c3ccc(F)cc23)CC1,i
Clc1ccc(N2CC3CCC(C2)N3)nn1,i
N#Cc1ccc(N2CCN(C(=O)COc3ccc4[nH]cc(CCN)c4c3)CC2)cc1,+
C#CCO[C@H]1CN2CCC1CC2,i
CCCN1CCC[C@@H]2Cc3nc(N)ncc3C[C@H]21,i
Cc1cccc(C2c3cccn3-c3ccccc3CN2C(=O)Nc2ccccc2)c1 (centres undefined),i
CC(N)c1cccc(Cl)c1Cl (centres undefined),+
CCOC(=O)c1ccccc1NC(=O)N1Cc2ccccc2-n2cccc2C1c1ccccc1C (centres undefined),i
CS(=O)(=O)NC[C@H]1C[C@@H]2CCN1C[C@@H]2CN1CCc2ccccc2C1,i
CC(C)c1cccc(C(C)C)c1O,i
C#C[C@H]1CN2CC[C@H]1C[C@@H]2CNS(=O)(=O)c1cccs1,i
O=C(O)CCCCCCNC1c2ccccc2CCc2ccccc21,i
c1ccc2c(N3CCNCC3)cccc2c1,+
CSc1ccc(C2c3cccn3-c3ccccc3CN2C(=O)Nc2cc(C)cc(C)c2)cc1 (centres undefined),i
COC(=O)c1ccc(Cl)cc1NC(=O)N1Cc2ccccc2-n2cccc2C1c1ccccc1 (centres undefined),i
Cn1nc(-c2ccc(F)cc2)cc1[C@H]1CN2CC[C@H]1C[C@@H]2CNC(=O)c1cccs1,i
CC1c2cccn2-c2ccccc2CN1C(=O)NCc1ccccc1 (centres undefined),i
C1=C(c2cnc[nH]2)c2ccsc2CC1,i
COc1ccc(C(=O)NC[C@H]2C[C@@H]3CCN2C[C@@H]3c2cc(-c3cccs3)nn2C)cc1,i
COc1ccc(-c2ccc3n(c2=O)C[C@H]2C[C@@H]3CN(S(C)(=O)=O)C2)cc1,i
SMILES,Methyltransferases
NCCc1ccc(O)cc1,+
CC1=CC2/C=C(\C)CCC(O)C3OC(C)(C)OC3CC(=O)OC23C(=O)NC(CC(C)C)C3C1C (centres undefined),i
CC1CCN(CC2CCCCCN2C(=O)Cc2ccccc2)CC1 (centres undefined),i
CCC1c2cccn2-c2ccccc2CN1C(=O)Nc1ccccc1C(F)(F)F (centres undefined),i
O=C(Nc1cccc(Cl)c1)N1Cc2ccccc2-n2cccc2C1c1ccccc1 (centres undefined),i
CCOC(=O)c1cccc(NC(=O)N2Cc3ccccc3-n3cccc3C2c2ccc(OC)cc2)c1 (centres undefined),i
CC1CCCC(O)CC(=O)Cc2cc(O)cc(O)c2C(=O)O1 (centres undefined),i
COc1cc(C(=O)O[C@H]2[C@@H]3C=CO[C@@H](O[C@@H]4O[C@H](CO)[C@@H](O)[C@H](O)[C@H]4O)[C@@H]3[C@@]3(CO)O[C@@H]23)ccc1O,+
CCc1ccc(C2c3cccn3-c3ccccc3CN2C(=O)Nc2ccc(OC)cc2)cc1 (centres undefined),i
COc1ccc(CNC(=O)/C=C/c2ccc3[nH]cc(CCN(C)C)c3c2)cc1,+
O=C(Nc1ccc(F)c(Cl)c1)N1Cc2ccccc2-n2cccc2C1c1cccs1 (centres undefined),i
Cn1nc(C2CCCC2)cc1[C@H]1CN2CC[C@H]1C[C@@H]2CNC(=O)c1cccs1,i
COc1ccc(C2c3cccn3-c3ccccc3CN2C(=O)Nc2ccc(C)c(F)c2)cc1OC (centres undefined),i
CN1CCC[C@@H]1Cc1c[nH]c2ccc(Nc3ncccc3[N+](=O)[O-])cc12,+
CCC1c2cccn2-c2ccccc2CN1C(=O)Nc1ccc(Br)cc1 (centres undefined),i
